Laboratory results from PubChem BioAssay AID1159580 (chemical genetic matrix, 2015).
Hit rate of the full screen: of about 5,500 compounds, about 2,000 (36%) were called active. Roughly 18% stayed inconclusive and do not appear here. Cut-off read from the data, not from the text of the source: active = normalized growth mostly below about 0.91 (no sharp cut-off); inconclusive = no clear call, values can overlap the other calls; inactive = mostly above about 0.92. The list shows a part of the results.

Assay: chemical genetic growth profiling, strain panel (AID 1159580);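 note: tested at 20 µM; growth read once vehicle control cultures reached saturation at 30 °C; 1 = growth at the plate median or of vehicle wells; lower values mean less growth of the strain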
Details: S. cerevisiae deletion strains, growth OD

Measured: normalized growth

O=S(=O)(c1cccc2c(Cl)cccc12)N1CCCNCC1
inactive: locus YAL040C, strain CLN3, stronger effect = lower value 0.99 | locus YDR363W, strain ESC2, stronger effect = lower value 1 | locus YER002W, strain NOP16, stronger effect = lower value 0.988 | locus YGR078C, strain PAC10, stronger effect = lower value 0.986 | locus YMR263W, strain SAP30, stronger effect = lower value 1 | locus YNL128W, strain TEP1, stronger effect = lower value 1.01 | locus YNL175C, strain NOP13, stronger effect = lower value 1.03 | locus YNL197C, strain WHI3, stronger effect = lower value 1.03 | locus YNL224C, strain SQS1, stronger effect = lower value 1.01 | locus YOR083W, strain WHI5 (second series), stronger effect = lower value 1.02 | locus YPL241C, strain CIN2, stronger effect = lower value 1
